Among all 310,000 compounds or so, about 2,600 (0.84%) were called active. For the sample, actives were picked, then their nearest neighbours and some compounds at random. Unmarked numbers belong to inactive results.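 How the source made its calls: active means fluorescence ratio B-score at or below minus 3 SD of library scores, with starting-brightness B-score within 2 SD (cut at about -4.2 in these data); inactive means the rest.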

The assay deals with Inward rectifier potassium channel 2 (Mus musculus) (UniProt P35561). Put plainly: inhibitors of mouse Kir2.1 inward-rectifier potassium channel (AID 1672).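 Further: channel flux triggered by added potassium and thallium sulfate stimulus; B-score of peak minus minimum fluorescence over baseline after thallium stimulus; more negative B-score means stronger Kir2.1 block with less thallium influx.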 To be noted: HEK293-Kir2.1, FluxOR thallium flux fluorescence; at 10 µM; hits give low values.
Inward rectifier potassium channel 2 (Mus musculus), sequence (P35561 whole entry, looked up): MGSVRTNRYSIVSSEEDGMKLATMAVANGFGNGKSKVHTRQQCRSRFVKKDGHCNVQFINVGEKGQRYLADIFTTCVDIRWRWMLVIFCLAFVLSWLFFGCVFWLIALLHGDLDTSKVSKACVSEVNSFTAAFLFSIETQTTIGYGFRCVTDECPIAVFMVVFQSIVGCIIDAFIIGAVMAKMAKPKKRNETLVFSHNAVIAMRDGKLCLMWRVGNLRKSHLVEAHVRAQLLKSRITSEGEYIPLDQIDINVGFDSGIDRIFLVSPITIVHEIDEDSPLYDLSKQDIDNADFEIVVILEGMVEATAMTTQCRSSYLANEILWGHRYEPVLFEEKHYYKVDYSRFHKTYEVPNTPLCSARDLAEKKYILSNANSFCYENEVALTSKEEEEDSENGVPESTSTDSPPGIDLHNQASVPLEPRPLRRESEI
With `O=C(CN1CCOCC1)Nc1cccc([N+](=O)[O-])c1`, the B-score was -1.26. The same measure for `COc1ccc(NC(=O)CN(C)C(=O)/C=C/c2cn(Cc3ccccc3)nc2-c2cccnc2)cc1`: 0.01; for `CCCCn1c(N)c(N(CC(C)C)C(=O)c2ccc(-n3c(C)ccc3C)cc2)c(=O)[nH]c1=O`: -1.14. In the case of `COc1cccc(-c2cccc(NC(=O)C3CCN(C4CCC4)CC3)c2)c1`, the B-score was -0.09. As for `CC(C)CN(C(=O)Cn1c(=O)cnc2ccccc21)C1CCS(=O)(=O)C1` (centres undefined), the figure is -2.2; as for `COc1ccccc1N1CCN(c2nc(C)cc(=O)[nH]2)CC1`, 0.62.

As to `O=C(Nc1ccccc1N1CCCC1)c1ccc(F)c(S(=O)(=O)N2CCOCC2)c1`, the B-score was -1.53. The same measure for `COc1cccc(CN(C)CC2CCCN(CCc3ccc(Cl)cc3)C2)c1OC` (centres undefined): -8.2 (active); for `CCOc1ccc(C(C)=O)cc1COC(=O)CN1C(=O)NC2(CCCC2)C1=O`: -1.53. The same measure for `CCC(c1nnc(SCC(=O)NNC(=O)c2ccccc2)n1Cc1ccccc1)N(C)C` (centres undefined): 0.93; for `CCCc1cc(=O)[nH]c(SCC(=O)c2c(N)n(CC(C)C)c(=O)n(C)c2=O)n1`: 0.93. The same measure for `C=CCc1cc(C)ccc1OCCCn1ccnc1`: 0.46; for `Cc1cc(C)c(C)c(S(=O)(=O)Nc2ccc(O)cc2)c1C`: -9.99 (active). With `Cc1ccc2nc(SCC(=O)Nc3cccc4ccccc34)nc(=O)n2c1`, the B-score was -0.81. Take `Cc1ccc2nc(N3CCN(C(=O)c4ccco4)CC3)sc2c1`: the B-score is -0.26.

Turning to `CC(C)CN(C(=O)c1ccc2c(c1)OCO2)C1CCS(=O)(=O)C1` (centres undefined), the B-score is -2.25. For the compound `CC(NCc1ccccc1OC1CCCC1)c1ccccc1` (centres undefined), the B-score was -12.7 (active). The same measure for `Cc1cc(OCC(=O)N(C)c2c(N)n(Cc3ccccc3)c(=O)[nH]c2=O)c(C(C)C)cc1Cl`: -0.39; for `COc1ccc(S(=O)(=O)NCCc2c[nH]c3ccccc23)cc1OC`: -1.99; for `CC(=O)Nc1ccc(NC(=O)CSC2=NS(=O)(=O)c3ccccc3N2)cc1`: 1.78. On to `COc1cccc(CNC(=O)C(=O)NCCC2CCCCN2S(=O)(=O)c2ccc(C)cc2)c1` (centres undefined), for which the B-score is -0.02. The same measure for `Cc1ccc2nc(NC(=O)C3CSC4(C)CCC(=O)N34)sc2c1` (centres undefined): -0.28.

Take `Cc1ccc(N2CC(C(=O)N3CCC4(CC3)CC(=O)c3ccccc3O4)CC2=O)cc1C` (centres undefined): the B-score is 0.05. As for `COc1cccc(CNCCc2c[nH]c3ccccc23)c1OCc1ccccc1F`, the figure is -12 (active).

(Values after PubChem BioAssay AID1672 (Johns Hopkins Ion Channel Center, 2009).)
